# Measurements from PubChem BioAssay AID2653 (National Center for Advancing Translational Sciences (NCATS), 2010).
# Inconclusive results are not listed. Unmarked numbers belong to inactive results. Calls come from the whole dose curve; as a rule, active = well fitted curve in the direction sought with a large enough effect; inconclusive = small, poorly fitted or top-dose-only effect, or another doubt; inactive = no such curve, though single readings can be large or run the other way.
# Assay: Secondary Assay for Activators of Human Pyruvate Kinase M2 isoform - Cell Titer Glo Cytotoxicity for Probe SAR; note: % of control where 0% means no effect
# Details: HeLa viability, CellTiter-Glo ATP luminescence, 24 h; series mostly up to 58.2 µM; activity change, negative = cytotoxicity: at the top concentration
# Outline: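 HeLa cells, 500 per well, plated 24 h then exposed to compound 24 h at 37 C. Total ATP by CellTiter-Glo luminescence after 10 min at room temperature; doxorubicin control.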
row,Structure (SMILES),"activity change, negative = cytotoxicity [%]"
1,Cc1ccc2nc(-c3ccc(C)o3)c(NC3CCCC3)n2c1,-16.7
2,O=C1c2ccccc2C(=O)N1c1cccc2ccncc12,0.305
3,O=C1CCc2cc(S(=O)(=O)Nc3cccc(Cl)c3)ccc2N1,-11.9
4,Cc1ccc(NS(=O)(=O)c2ccc3[nH]c(=O)[nH]c3c2)cc1C,-4.73
5,CSc1cc2c(s1)c1cnn(Cc3cccc(O)c3)c(=O)c1n2C,1.75
6,O=C1c2ccccc2C(=O)N1Cc1cccnc1,-7.71
7,Cc1ccc(NS(=O)(=O)c2cc3c(cc2-c2ccccc2)NC(=O)CO3)cc1C,-9.62
8,O=C1c2ccccc2C(=O)N1c1ccccc1O,-14.7
9,Cc1nc(-c2ccc(S(=O)(=O)Nc3ccc(C)c(C)c3)s2)cs1,-17.5
10,O=C1c2ccccc2C(=O)N1c1cccnc1,-29.8
11,O=C1CCc2cc(S(=O)(=O)Nc3ccncc3)ccc2N1,-16.1
12,O=C1CCc2cc(S(=O)(=O)Nc3ccccn3)ccc2N1,-2.99
13,Cc1ccc(NS(=O)(=O)c2cc3c(cc2Br)NC(=O)CO3)cc1C,-10.6
14,O=C1CCc2cc(S(=O)(=O)Nc3cc(F)cc(Cl)c3)c(F)cc2N1,-20.6
15,CN=c1nc(-c2ccccc2)n(-c2ccccc2)s1,-22.6
16,O=S1(=O)N=C(Oc2cccc(Cl)c2)c2ccccc21,-7.68

row,Structure (SMILES),"activity change, negative = cytotoxicity [%]"
1,Cc1ccc(NS(=O)(=O)c2ccc3c(c2)N(C)CCO3)cc1C,-7.1
2,Cc1ccc(NS(=O)(=O)c2cccc(F)c2)cc1C,-3.4
3,Cc1ccc(Nc2c(-c3ccc(C)o3)nc3cccc(C)n23)cc1,-28.8
4,Cc1ccc(NS(=O)(=O)c2cc3c(cc2Cl)NC(=O)CO3)cc1C,-9.17
5,O=C1CCc2cc(S(=O)(=O)Nc3ccc(Cl)c(Cl)c3)c(F)cc2N1,-16.9
6,O=C1c2ccccc2C(=O)N1c1noc2ccccc12,-26.9
7,Cc1ccc(NS(=O)(=O)c2ccc3c(c2)N(C)C(=O)CO3)cc1C,-26.7
8,Cc1ccc(Cl)cc1NS(=O)(=O)c1cc2c(cc1Cl)CCC(=O)N2,-25.3
9,CCNc1cccc(S(=O)(=O)N2CCCN(S(=O)(=O)c3ccc4c(c3)OCCO4)CC2)c1,-20.9
10,Cc1c(Cl)cccc1NS(=O)(=O)c1cc2c(cc1F)NC(=O)CC2,-12.4
11,Cc1ccc2nc(-c3ccc(C)o3)c(Nc3ccc4c(c3)OCO4)n2c1,-28.6
12,O=C1CCc2cc(S(=O)(=O)Nc3ccc4ncccc4c3)ccc2N1,-22.4
13,CCCCN1C(=O)c2ccccc2C1=O,10.9
14,CCNc1cccc(S(=O)(=O)N2CCN(S(=O)(=O)c3ccc4c(c3)OCCO4)CC2)c1,-17.2
15,Cc1ccc(C)c(OC2=NS(=O)(=O)c3ccccc32)c1,-10.2
16,CC(=O)N1CCCc2cc(S(=O)(=O)Nc3ccc(C)c(C)c3)ccc21,-8.97
